ROC1-CUL1 inh: inhibitors of human ROC1-CUL1 ubiquitin ligase activity | AID 1347404 | 0.6% of 140,000 active | inhibition, % at 10 µM | P62877+Q13616 | in vitro K48 di-Ub FRET, acceptor:donor ratio, 45 min; in the data active means inhibition above about 25%
Active calls of the source: *. The full list was thinned out, with hits kept by preference.

SMILES	ROC1-CUL1 inh
CC(=C/C(=O)O)/C=C/c1ccc(Cl)o1	-1
CSC1=NC(=O)C(C(c2ccc(Cl)cc2)C2C(=O)N=C(SC)NC2=O)C(=O)N1 (configuration not stated)	-4
Cc1ccccc1NC(=O)C1(C)CC2c3ccccc3C1c1ccccc12 (configuration not stated)	-1
O=C1/C(=C/c2ccoc2)CCC/C1=C\c1ccoc1	97*
COC(=O)c1cc(NC(=O)Cc2cccs2)ccc1O	-6
Cc1cc(-c2nn3c(-c4ccccc4)nnc3s2)n(C)n1	2
Cc1ccc(N2C(=O)/C(=C/c3cc(C)n(C(C)C)c3C)C(=O)NC2=S)c(C)c1	-7
Cc1ccc(-c2ccccc2)n1-c1ccc(C(=O)O)cc1	3
N=c1c2sc3nc(-c4cccs4)cc(C(F)(F)F)c3c2ncn1N	39*
CC(C)c1ccc(N2C(=O)/C(=C/c3ccc(Sc4ccccc4)o3)C(=O)NC2=S)cc1	97*
O=C(Oc1ccc(N2C(=O)CCC2=O)cc1)c1ccccc1	2
CCOc1cc(-c2ccc(O)cc2)cc(=O)c2c(C)oc(C)c12	-18
O=C(CN1CCN(c2ccccc2F)CC1)NC12CC3CC(CC(C3)C1)C2	8
CC(=O)C1C=C(N=Nc2ccc(C)cc2)C=CC(=O)C1=O (configuration not stated)	0
CC(=O)NC1C(=O)N(C)c2c1cccc2C(F)(F)F (configuration not stated)	4
COc1cc(C)c(S(=O)(=O)NC2CCCC2)cc1C	14
O=c1[nH]n(-c2cc(Cl)cc(Cl)c2)c(O)c1C=C1C=Nc2ccccc21	-1
CCCCN1C(=O)/C(=C/c2ccc3c(c2)OCO3)C(=O)N(Cc2ccco2)C1=S	101*
Nc1nc(=O)[nH]nc1Nc1ccc(O)cc1	-4
COc1cc(/C=C2/SC(=S)N(CC(=O)O)C2=O)ccc1OC(=O)c1ccc(C)cc1	93*
COc1ccccc1/C=C1\Oc2cccc(OC)c2C1=O	10
Cc1ccc(CCNC(=O)c2ccc(NC(=O)N3CCSc4ccccc43)cc2)cc1	-1
CC(C)(C)OC(=O)N[C@H]1CC[C@H]2[C@@H](O[Si](C)(C)C(C)(C)C)CCN2C1=O	8
CC(=O)NCc1ccc(OC(C)=O)c(OC(C)=O)c1	2
CN1CCN=C1C1Sc2ccccc2C1=O (configuration not stated)	-4
SMILES	ROC1-CUL1 inh
O=C1/C(=C\c2ccccc2)SC(=S)N1c1cccc(Cl)c1	-1
O=C(CSc1nc2scc(-c3ccco3)c2c(=O)n1-c1ccccc1)Nc1ccc2c(c1)OCCO2	3
Cc1ccccc1N=C/C=C1\N(C)c2ccccc2C1(C)C	-4
NCCCSc1nc2c(c(=O)n1Cc1ccccc1)C1(CCCCC1)Cc1ccccc1-2	92*
O=C1NC(=Nc2ccc(F)cc2)S/C1=C\c1ccc(OCc2cccc(C(=O)O)c2)cc1	14
CCCCCOc1ccc(C2C(C(=O)c3cc4ccccc4o3)C(=O)C(=O)N2c2nc3ccc(OCC)cc3s2)cc1OC (configuration not stated)	-6
COc1cccc(/C=C2\SC(=Nc3ccc(C)c(Cl)c3)NC2=O)c1OCC(=O)O	97*
CC(=O)c1ccc(NC(=O)/C=C/c2ccc(C)o2)cc1	7
CCOC(=O)c1nnn2c3ccccc3c(=O)n(CC(=O)c3ccc(Cl)cc3)c12	6
Cc1cccc(N2CCC(C3CCN(Cc4cccnc4)CC3)C2)n1 (configuration not stated)	-4
O=C(OCCOc1ccccc1)C(C(F)(F)F)C(F)(F)F	85*
CN(Cc1ccco1)[C@@H]1c2ccccc2C2(CCNCC2)[C@H]1O	-6
COc1cc(/C=C2\C(=O)NN(c3ccc(C)cc3)C2=O)cc(Br)c1O	12
CC(=O)OC1CCC2(C)C(CCC3C2CC2(OCCO2)C2(C)C(C(C)=O)CCC32)C1 (configuration not stated)	7
CC1=CC(C)=C2C=CC(=O)C(=O)C2O1 (configuration not stated)	99*
COc1ccc(C(=O)c2coc3c2cc(O)c2ccccc23)cc1	13
Cc1cccc(C)c1NC(=O)c1ccccc1N	-5
CCOC(=O)c1cc(C(=O)OCC)n2ccc3ccccc3c12	-6
O=C(NC1CC1)c1cccnc1N1CCc2[nH]nc(C3CCC3)c2C1	9
CN=C1CC=CC=C(C(=O)/C=C/c2cccc(Oc3ccccc3)c2)C1=O	104*
CCCNC(=O)c1cc(Cl)ccc1NC(=O)c1ccco1	-7
COC(=O)c1ccc(C(=O)OC)c(NC(=O)CCc2ccccc2)c1	-2
C(=C\c1cccc2scnc12)/c1ccccc1	-7
CC1CCCN(CC(=O)Nc2cccc(Cl)c2Cl)C1 (configuration not stated)	5
O=C1CC(O)(C(F)(F)F)Oc2c1ccc1ccccc21 (configuration not stated)	-1
COc1ccc(/C=N/NC(=O)c2cccc(Br)c2)cc1OS(=O)(=O)c1ccccc1	0

Source: PubChem BioAssay (Pan Lab, Icahn School of Medicine at Mount Sinai)
